Measured values reported in paper PMC7862700, “An all-to-all approach to the identification of sequence-specific readers for epigenetic DNA modifications on cytosine”.

Tests used:
Experiment in all cases: DAPPL (digital affinity profiling via proximity ligation, sequencing); 10 mM Tris-HCl pH 7.5, 50 mM NaCl, 1 mM DTT, 4% glycerol, room temperature, 30 min; GST-TFs on glutathione beads, 16-mer random dsDNA library, 0.1% formaldehyde crosslink after washing; high values mean tight binding
Conditions in all cases: protein: recombinant; tags: N-terminal GST; dsDNA, one strand shown
[1] = biological target: T1, FLI1 (Homo sapiens, UniProt Q01543 1-452)
T1 sequence: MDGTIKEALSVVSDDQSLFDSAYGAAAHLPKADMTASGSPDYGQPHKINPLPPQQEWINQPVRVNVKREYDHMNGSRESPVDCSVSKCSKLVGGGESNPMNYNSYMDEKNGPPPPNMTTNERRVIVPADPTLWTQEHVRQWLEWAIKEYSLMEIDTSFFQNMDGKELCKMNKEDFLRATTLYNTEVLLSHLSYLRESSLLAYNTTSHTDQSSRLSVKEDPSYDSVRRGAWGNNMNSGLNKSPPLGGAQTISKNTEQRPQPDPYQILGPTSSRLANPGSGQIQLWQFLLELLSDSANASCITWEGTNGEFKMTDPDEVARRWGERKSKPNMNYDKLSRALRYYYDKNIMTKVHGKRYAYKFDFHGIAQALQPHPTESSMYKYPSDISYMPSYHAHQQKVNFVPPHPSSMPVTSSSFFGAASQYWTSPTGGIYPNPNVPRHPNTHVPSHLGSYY
Outline: (§1)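 Human transcription factors carrying a GST fusion were produced in yeast, bound to glutathione beads, tagged with DNA barcodes and pooled together with a tag-only sample. Each pool was held with 200 nmole of a random double-stranded 16-mer DNA library in Tris/NaCl/DTT/glycerol buffer for 30 min at room temperature, then washed, crosslinked in 0.1% formaldehyde, proximity-ligated with BsaI/T4 ligase (1 h, 37 °C), PCR-amplified and sequenced on an Illumina NextSeq500. Binding signal is the read frequency of each hexamer for a given factor divided by its frequency in the tag-only sample.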

[2] = biological target: T2, ELK1 (Homo sapiens, UniProt P19419 1-428)
T2 sequence: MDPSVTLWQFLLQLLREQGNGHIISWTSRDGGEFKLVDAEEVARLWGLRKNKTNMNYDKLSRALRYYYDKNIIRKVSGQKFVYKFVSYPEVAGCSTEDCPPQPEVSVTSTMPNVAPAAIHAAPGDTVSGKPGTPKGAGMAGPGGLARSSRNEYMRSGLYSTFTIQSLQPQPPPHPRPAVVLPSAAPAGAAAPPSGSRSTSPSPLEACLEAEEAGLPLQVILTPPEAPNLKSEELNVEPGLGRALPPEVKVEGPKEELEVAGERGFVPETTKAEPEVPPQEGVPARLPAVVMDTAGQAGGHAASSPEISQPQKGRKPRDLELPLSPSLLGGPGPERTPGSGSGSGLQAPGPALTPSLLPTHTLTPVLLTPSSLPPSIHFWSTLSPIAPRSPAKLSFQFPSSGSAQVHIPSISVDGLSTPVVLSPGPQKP
Outline: as §1

[3] = biological target: T3, GABPA (Homo sapiens, UniProt Q06546 1-454)
T3 sequence: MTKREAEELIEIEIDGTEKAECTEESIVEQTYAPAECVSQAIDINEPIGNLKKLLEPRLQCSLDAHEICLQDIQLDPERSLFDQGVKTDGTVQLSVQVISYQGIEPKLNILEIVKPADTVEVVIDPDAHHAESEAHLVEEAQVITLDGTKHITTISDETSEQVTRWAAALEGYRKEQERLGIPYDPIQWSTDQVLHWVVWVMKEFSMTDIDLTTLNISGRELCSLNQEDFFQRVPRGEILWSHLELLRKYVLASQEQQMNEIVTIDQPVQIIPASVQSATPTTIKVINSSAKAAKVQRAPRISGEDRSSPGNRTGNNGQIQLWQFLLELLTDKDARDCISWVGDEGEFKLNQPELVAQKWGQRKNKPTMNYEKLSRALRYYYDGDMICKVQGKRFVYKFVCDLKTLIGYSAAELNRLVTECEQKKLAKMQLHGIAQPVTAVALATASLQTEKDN
Outline: as §1

[4] = biological target: T4, ERG (Homo sapiens, UniProt P11308 1-479)
T4 sequence: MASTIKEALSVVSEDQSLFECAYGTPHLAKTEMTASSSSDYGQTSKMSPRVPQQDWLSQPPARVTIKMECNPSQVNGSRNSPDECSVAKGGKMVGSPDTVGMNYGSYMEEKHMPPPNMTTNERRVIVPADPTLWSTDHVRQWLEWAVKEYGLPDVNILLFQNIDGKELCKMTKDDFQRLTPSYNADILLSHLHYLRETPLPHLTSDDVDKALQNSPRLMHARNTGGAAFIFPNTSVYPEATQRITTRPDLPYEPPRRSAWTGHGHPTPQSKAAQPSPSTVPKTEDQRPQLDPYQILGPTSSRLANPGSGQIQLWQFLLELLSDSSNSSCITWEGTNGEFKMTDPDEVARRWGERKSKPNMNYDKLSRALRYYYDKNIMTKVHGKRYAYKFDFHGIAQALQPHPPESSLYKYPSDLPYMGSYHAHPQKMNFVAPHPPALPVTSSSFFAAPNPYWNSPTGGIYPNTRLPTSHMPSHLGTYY
Outline: as §1

[5] = biological target: ELF1 (Homo sapiens, UniProt P32519 1-619)
ELF1, sequence (P32519 whole entry): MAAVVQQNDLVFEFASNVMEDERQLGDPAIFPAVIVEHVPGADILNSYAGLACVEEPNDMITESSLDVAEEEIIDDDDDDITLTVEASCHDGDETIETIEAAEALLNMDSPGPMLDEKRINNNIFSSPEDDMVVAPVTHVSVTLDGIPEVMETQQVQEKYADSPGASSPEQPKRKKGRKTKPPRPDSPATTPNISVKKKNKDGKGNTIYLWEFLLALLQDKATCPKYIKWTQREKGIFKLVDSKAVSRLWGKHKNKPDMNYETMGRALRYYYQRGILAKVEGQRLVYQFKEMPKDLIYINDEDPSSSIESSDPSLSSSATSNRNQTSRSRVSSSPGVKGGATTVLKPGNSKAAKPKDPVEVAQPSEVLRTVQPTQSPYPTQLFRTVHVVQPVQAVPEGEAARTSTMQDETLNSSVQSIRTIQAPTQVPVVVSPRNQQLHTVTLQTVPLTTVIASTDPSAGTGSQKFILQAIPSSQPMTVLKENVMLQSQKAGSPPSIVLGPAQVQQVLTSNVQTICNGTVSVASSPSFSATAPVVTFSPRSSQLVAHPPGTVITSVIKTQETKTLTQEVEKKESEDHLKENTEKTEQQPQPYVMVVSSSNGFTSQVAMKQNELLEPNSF
Outline: as §1

[6] = biological target: T5, EHF (Homo sapiens, UniProt Q9NZC4 1-300)
T5 sequence: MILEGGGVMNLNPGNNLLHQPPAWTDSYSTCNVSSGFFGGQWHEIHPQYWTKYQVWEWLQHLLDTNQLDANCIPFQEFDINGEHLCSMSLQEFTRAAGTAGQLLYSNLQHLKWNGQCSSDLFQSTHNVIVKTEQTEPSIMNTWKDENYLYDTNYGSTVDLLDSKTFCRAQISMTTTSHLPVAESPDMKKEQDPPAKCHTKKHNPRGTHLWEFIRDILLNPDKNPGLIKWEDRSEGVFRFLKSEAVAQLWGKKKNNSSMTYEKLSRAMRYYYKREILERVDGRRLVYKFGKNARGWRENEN
Outline: as §1

[7] = biological target: SPI1 (Homo sapiens, UniProt P17947 1-270)
Outline: as §1

[8] = biological target: SPIB (Homo sapiens, UniProt Q01892 1-262)
SPIB, sequence (Q01892 whole entry): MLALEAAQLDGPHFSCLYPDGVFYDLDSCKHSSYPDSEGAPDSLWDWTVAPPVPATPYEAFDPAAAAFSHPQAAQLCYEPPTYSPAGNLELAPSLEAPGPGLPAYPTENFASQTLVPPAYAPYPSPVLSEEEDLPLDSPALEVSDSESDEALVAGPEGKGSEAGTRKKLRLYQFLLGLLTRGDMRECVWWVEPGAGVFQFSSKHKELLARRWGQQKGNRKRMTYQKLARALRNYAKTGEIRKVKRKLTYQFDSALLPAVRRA
Outline: as §1

[9] = biological target: T6, ELK3 (Homo sapiens, UniProt P41970 1-407)
T6 sequence: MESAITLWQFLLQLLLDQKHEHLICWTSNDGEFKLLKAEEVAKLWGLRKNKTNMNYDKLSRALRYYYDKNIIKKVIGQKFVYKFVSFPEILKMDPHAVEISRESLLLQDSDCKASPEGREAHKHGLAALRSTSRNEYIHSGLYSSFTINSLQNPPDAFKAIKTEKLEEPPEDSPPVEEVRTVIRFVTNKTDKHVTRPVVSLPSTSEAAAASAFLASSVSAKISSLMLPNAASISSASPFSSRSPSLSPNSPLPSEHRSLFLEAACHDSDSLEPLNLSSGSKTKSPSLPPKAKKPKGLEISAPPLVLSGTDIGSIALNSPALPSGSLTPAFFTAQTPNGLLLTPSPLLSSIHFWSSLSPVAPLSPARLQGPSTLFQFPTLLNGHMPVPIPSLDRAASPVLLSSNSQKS
Outline: as §1

Row | Sequence | binding signal [1] | binding signal [2] | binding signal [3] | binding signal [4] | binding signal [5] | binding signal [6] | binding signal [7] | binding signal [8] | binding signal [9]
1 | AATCTA | 1.07 fold enrichment (6-mer frequency, TF over GST control) | 1.06 fold enrichment (6-mer frequency, TF over GST control) | 1.05 fold enrichment (6-mer frequency, TF over GST control) | 1.17 fold enrichment (6-mer frequency, TF over GST control) | 1.17 fold enrichment (6-mer frequency, TF over GST control) | 1.17 fold enrichment (6-mer frequency, TF over GST control) | 1.12 fold enrichment (6-mer frequency, TF over GST control) | 1.17 fold enrichment (6-mer frequency, TF over GST control) | 1.12 fold enrichment (6-mer frequency, TF over GST control)
2 | AATACC | 1.25 fold enrichment (6-mer frequency, TF over GST control) | 1.09 fold enrichment (6-mer frequency, TF over GST control) | 1.09 fold enrichment (6-mer frequency, TF over GST control) | 1.21 fold enrichment (6-mer frequency, TF over GST control) | 1.19 fold enrichment (6-mer frequency, TF over GST control) | 1.19 fold enrichment (6-mer frequency, TF over GST control) | 1.14 fold enrichment (6-mer frequency, TF over GST control) | 1.16 fold enrichment (6-mer frequency, TF over GST control) | 1.25 fold enrichment (6-mer frequency, TF over GST control)
3 | GTAAAT | 1.02 fold enrichment (6-mer frequency, TF over GST control) | 1.09 fold enrichment (6-mer frequency, TF over GST control) | 1.21 fold enrichment (6-mer frequency, TF over GST control) | 1.14 fold enrichment (6-mer frequency, TF over GST control) | 1.16 fold enrichment (6-mer frequency, TF over GST control) | 1.15 fold enrichment (6-mer frequency, TF over GST control) | 1.22 fold enrichment (6-mer frequency, TF over GST control) | 1.18 fold enrichment (6-mer frequency, TF over GST control) | 1.16 fold enrichment (6-mer frequency, TF over GST control)
4 | AAAATC | 1.16 fold enrichment (6-mer frequency, TF over GST control) | 1.11 fold enrichment (6-mer frequency, TF over GST control) | 1.22 fold enrichment (6-mer frequency, TF over GST control) | 1.18 fold enrichment (6-mer frequency, TF over GST control) | 1.15 fold enrichment (6-mer frequency, TF over GST control) | 1.2 fold enrichment (6-mer frequency, TF over GST control) | 1.14 fold enrichment (6-mer frequency, TF over GST control) | 1.17 fold enrichment (6-mer frequency, TF over GST control) | 1.1 fold enrichment (6-mer frequency, TF over GST control)
5 | ATTTAC | 1.22 fold enrichment (6-mer frequency, TF over GST control) | 1.29 fold enrichment (6-mer frequency, TF over GST control) | 1.23 fold enrichment (6-mer frequency, TF over GST control) | 1.27 fold enrichment (6-mer frequency, TF over GST control) | 1.28 fold enrichment (6-mer frequency, TF over GST control) | 1.33 fold enrichment (6-mer frequency, TF over GST control) | 1.28 fold enrichment (6-mer frequency, TF over GST control) | 1.23 fold enrichment (6-mer frequency, TF over GST control) | 1.21 fold enrichment (6-mer frequency, TF over GST control)
6 | TTTACT | 1.41 fold enrichment (6-mer frequency, TF over GST control) | 1.56 fold enrichment (6-mer frequency, TF over GST control) | 1.53 fold enrichment (6-mer frequency, TF over GST control) | 1.43 fold enrichment (6-mer frequency, TF over GST control) | 1.43 fold enrichment (6-mer frequency, TF over GST control) | 1.51 fold enrichment (6-mer frequency, TF over GST control) | 1.46 fold enrichment (6-mer frequency, TF over GST control) | 1.37 fold enrichment (6-mer frequency, TF over GST control) | 1.41 fold enrichment (6-mer frequency, TF over GST control)
7 | TTCGTT | 1.33 fold enrichment (6-mer frequency, TF over GST control) | 1.4 fold enrichment (6-mer frequency, TF over GST control) | 1.33 fold enrichment (6-mer frequency, TF over GST control) | 1.25 fold enrichment (6-mer frequency, TF over GST control) | 1.32 fold enrichment (6-mer frequency, TF over GST control) | 1.36 fold enrichment (6-mer frequency, TF over GST control) | 1.29 fold enrichment (6-mer frequency, TF over GST control) | 1.33 fold enrichment (6-mer frequency, TF over GST control) | 1.24 fold enrichment (6-mer frequency, TF over GST control)
8 | ATCAAC | 1.12 fold enrichment (6-mer frequency, TF over GST control) | 1.19 fold enrichment (6-mer frequency, TF over GST control) | 1.19 fold enrichment (6-mer frequency, TF over GST control) | 1.07 fold enrichment (6-mer frequency, TF over GST control) | 1.13 fold enrichment (6-mer frequency, TF over GST control) | 1.12 fold enrichment (6-mer frequency, TF over GST control) | 1.08 fold enrichment (6-mer frequency, TF over GST control) | 1.1 fold enrichment (6-mer frequency, TF over GST control) | 1.21 fold enrichment (6-mer frequency, TF over GST control)
